Calls of active or inactive are those of the source. Calls come from the whole dose curve; as a rule, active = well fitted curve in the direction sought with a large enough effect; inconclusive = small, poorly fitted or top-dose-only effect, or effect the other way, or another doubt; inactive = no such curve, though single readings can be large or run the other way.
Assay: Inducers of the Endoplasmic Reticulum Stress Response (ERSR) in human glioma: Validation (AID 504836); note: 0% is about no effect
Conditions: human glioma cells, ER stress response reporter; series mostly up to 38.3 µM; activation: at the top concentration
Procedure, shortened: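 ERSR induction read as luciferase luminescence (Bright-Glo, 10 min at room temperature) in stably transfected human U87-MG glioma cells exposed to compounds for 16 h, using GRP78 as sensor.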

Compound	activation
CC(C)NCC(O)c1cc(O)cc(O)c1 (stereo not given)	0.82% (inactive)
COc1cc(NS(C)(=O)=O)ccc1Nc1c2ccccc2nc2ccccc12	-3.07% (inactive)
CCOC(=O)c1cnc2c(cnn2CC)c1NN=C(C)C	-1.91% (inactive)
C=CC(N)CCC(=O)O (stereo not given)	-3.31% (inactive)
CC(C)NCC(O)c1ccc(NS(C)(=O)=O)cc1 (stereo not given)	-2.63% (inactive)
NC(N)=NC(=O)Cc1c(Cl)cccc1Cl	-3.77% (inactive)
CC(=O)Oc1cc(C(C)C)c(OCCN(C)C)cc1C	-2.7% (inactive)
CNC[C@H](O)c1cccc(O)c1	-2.53% (inactive)
CCCCCCCCCCCCCCCC(=O)NCCO	-1.91% (inactive)
NC1CCN(c2cccc(Cl)n2)CC1	-2.43% (inactive)
NC(N)=Nc1nc(CSCC/C(N)=N/S(N)(=O)=O)cs1	-2.47% (inactive)
Clc1cccc(Cl)c1NC1=NCCN1	-1.88% (inactive)
CO[C@@]1(NC(=O)CSCC#N)C(=O)N2C(C(=O)O)=C(CSc3nnnn3C)CS[C@@H]21	-1.98% (inactive)
CCN(CC)CC#CCOC(=O)C(O)(c1ccccc1)C1CCCCC1 (stereo not given)	-2.55% (inactive)
CC(C)(C)NCC(O)c1cc(O)cc(O)c1 (stereo not given)	2.91% (inactive)
CC(C)(C)NC[C@H](O)COc1nsnc1N1CCOCC1	-4.42% (inactive)
CC(=O)OCC(=O)[C@@]1(O)CC[C@H]2[C@@H]3CCC4=CC(=O)CC[C@]4(C)[C@H]3C(=O)C[C@@]21C	1.53% (inactive)
N[C@@H](COP(=O)(O)O)C(=O)O	-0.864% (inactive)
CCN(CC)C(C)CN1c2ccccc2Sc2ccccc21 (stereo not given)	-2.1% (inactive)
CCC1(C)CC(=O)NC1=O (stereo not given)	-4.67% (inactive)

Compound	activation
COc1ccc2cc([C@H](C)C(=O)O)ccc2c1	-4.06% (inactive)
CNCCCC12CCC(c3ccccc31)c1ccccc12	0.453% (inactive)
CC(=O)OCC1=C(C(=O)O)N2C(=O)[C@@H](NC(=O)Cc3cccs3)[C@H]2SC1	2.12% (inactive)
C[N+](C)(C)CCOC(N)=O	2.42% (inactive)
CC(C)C(=O)c1c(C(C)C)nn2ccccc12	-1.23% (inactive)
C[C@@H](O)[C@H]1C(=O)N2C(C(=O)O)=C(SCCN=CN)C[C@H]12	-1.86% (inactive)
Cc1nc2ccccn2c(=O)c1CCN1CCC(C(=O)c2ccc(F)cc2)CC1	-0.871% (inactive)
Nc1ccn([C@@H]2O[C@H](CO)[C@@H](O)C2O)c(=O)n1 (stereo not given in full)	-4.08% (inactive)
CN1CCN(CC(=O)N2c3ccccc3C(=O)Nc3cccnc32)CC1	0.906% (inactive)
NCCCNCCSP(=O)(O)O	1.55% (inactive)
CCO/C([O-])=N/c1c[n+](N2CCOCC2)no1	0.993% (inactive)
CC(=O)OC(C)C[N+](C)(C)C (stereo not given)	-1.78% (inactive)
CC(CCc1ccccc1)NCC(O)c1ccc(O)c(C(N)=O)c1 (stereo not given)	-1.24% (inactive)
NC(=O)c1cnccn1	-2.75% (inactive)
CC(C)(Oc1ccc(C2CC2(Cl)Cl)cc1)C(=O)O (stereo not given)	-0.971% (inactive)
CCn1cc(C(=O)O)c(=O)c2cc(F)c(N3CCNC(C)C3)c(F)c21 (stereo not given)	-0.628% (inactive)
O=c1[nH]cnc2[nH]ncc12	-2.7% (inactive)
NCCCCCC(=O)O	-1.03% (inactive)
CCN(CC)C(=O)c1ccc(O)c(OC)c1	-3.7% (inactive)
CC(=O)c1ccc(S(=O)(=O)NC(=O)NC2CCCCC2)cc1	1.16% (inactive)
